Compound activity (PubChem BioAssay)
In the library only some 5.7% were active in any assay of this set; here they are far more common.
KB-3-1 cytotox: qHTS assay for MDR1-selective chemotherapeutics: Primary screen using the parental adenocarcinoma cell KB-3-1 | KB-3-1 viability, CellTiter-Glo ATP luminescence, 72 h | Potency, µM (highest dose often 46.1 µM), hits mostly cytotoxic | 400,000 tested, 1.4% active; note: potency is the fitted concentration of half-maximal effect; nearly all actives have a fitted effect of over 60% in size
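Viability of parental KB-3-1 cells, measured by CellTiter-Glo luminescence, followed a 72 h incubation at 37 °C with pinned compounds in phenol-red-free DMEM containing 10% FBS.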
A549 tox: Nrf2 qHTS screen for inhibitors: counterscreen for cytotoxicity | A549 ARE-Fluc cells, CellTiter-Fluor viability, 18-24 h | Potency, µM (titrated, usually from 46 µM), for the others: at the top dose activity change, negative = cytotoxicity, actives largely listed as inhibitors | 390,000 tested, 0.16% active | AID 504648, 2011; note: potency is the fitted concentration of half-maximal effect
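A549 ARE-Fluc cells in 5% FBS OPTI-MEM, 5000 cells/well, rested 2 h then exposed to compounds in concentration-response for 18-24 h at 37 °C. Viability by CellTiter-Fluor fluorescence (Ex 405/Em 525) after 30 min; luciferase luminescence (BugLite, 15 min, RT) read afterwards.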
PI4K2A block: qHTS for small molecular inhibitors of PI4K2A; Phosphatidylinositol 4-kinase type 2-alpha (Homo sapiens), Q9BTU6; purified PI4K2A, ADP-Glo luminescence, 1 h; stronger effect = lower value; 420,000 tested, 0.13% active; activity change, negative = inhibition, % at 76.9 µM; in the data active = activity change below about -50%; inconclusive = mostly about -30% to -49%;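 note: -100% = wells without enzyme as full effect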
Target sequence (Q9BTU6 whole entry, looked up): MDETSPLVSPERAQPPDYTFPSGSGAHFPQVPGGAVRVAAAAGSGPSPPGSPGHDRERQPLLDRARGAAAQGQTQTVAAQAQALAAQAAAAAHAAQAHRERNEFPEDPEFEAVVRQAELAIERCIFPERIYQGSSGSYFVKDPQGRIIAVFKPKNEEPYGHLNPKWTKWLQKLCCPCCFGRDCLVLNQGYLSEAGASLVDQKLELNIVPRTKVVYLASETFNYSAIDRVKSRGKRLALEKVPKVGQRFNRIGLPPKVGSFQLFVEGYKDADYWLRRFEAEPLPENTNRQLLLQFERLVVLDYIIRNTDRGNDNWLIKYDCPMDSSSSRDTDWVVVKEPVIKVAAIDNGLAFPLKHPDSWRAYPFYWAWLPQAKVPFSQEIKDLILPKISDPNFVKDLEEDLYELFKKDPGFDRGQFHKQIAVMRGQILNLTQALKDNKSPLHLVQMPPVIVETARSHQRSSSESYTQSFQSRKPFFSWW
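ADP-Glo luminescence measured ADP generated by PI4K2A enzyme (4 ug/mL before mixing) with 1.2 mM PI substrate (pre-mix) and 300 microM ATP (pre-mix). Tris pH7.5 buffer with MgCl2, Triton X-100; 1 h reaction at ambient temperature.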
Giardia kill: Small Molecules that selectively kill Giardia lamblia: qHTS; Giardia lamblia trophozoite viability; activity change, % at 7.66 µM, hits read low; 340,000 tested, 0.15% active; AID 540267, 2011; in the data active = activity change below about -80%; inconclusive = between about -30% and that limit;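 note: parasites exposed to compound for two days anaerobically before the ATP read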
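ATP-content bioluminescence gauges trophozoite survival. Cells (100/well) receive compound and incubate anaerobically for 48 hrs at 37 deg C; detection reagent follows for 15-30 min at room temperature.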
KB-V1 MDR tox: qHTS assay for MDR1-selective chemotherapeutics: Primary screen using the drug-selected MDR subline cells KB-V1; KB-V1 MDR cells viability, CellTiter-Glo, 72 h; Potency, µM (doses to about 46.1 µM), most hits filed as cytotoxic; 400,000 tested, 3.4% active; AID 1347076, 2019; note: potency is the fitted concentration of half-maximal effect; nearly all actives have a fitted effect of over 60% in size
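In this primary screen, KB-V1 cells overexpressing P-gp are incubated with library compounds (lowest to highest concentration) for 72 h at 37 degrees C before a luminescent ATP viability read.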
Nrf2 inh: Nrf2 qHTS screen for inhibitors; 360,000 tested, 2.1% active; A549 ARE-Fluc reporter, luciferase luminescence, 18-24 h; Potency, µM (series often up to 46 µM), for the others: at the highest dose activity change, negative = inhibition, usual class: inhibitors; note: potency is the fitted concentration of half-maximal effect; nearly all actives have a fitted effect of over 60% in size
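Quantitative HTS in A549 cells stably bearing an antioxidant response element-firefly luciferase construct. Inhibition of Nrf2-driven transcription was scored by luminescence after 18-24 h of compound exposure at 37 °C.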
* = called active by the depositor; i = inactive; ? = inconclusive; . = no result shown; ! = not confirmed by another sample. Unless noted, calls come from the whole dose curve; as a rule, active = well fitted curve in the direction sought with a large enough effect; inconclusive = small, poorly fitted or top-dose-only effect, or another doubt; inactive = no such curve, though single readings can be large; an effect the other way counts as inactive or inconclusive. Unless noted, % is set by controls: 0 for no effect and ±100 for the full control effect.

SMILES	KB-3-1 cytotox	A549 tox	PI4K2A block	Giardia kill	KB-V1 MDR tox	Nrf2 inh
CC(=O)/C(C#N)=C1\NC(=O)C(Cc2ccccc2)S1 (centres undefined)	15µM*	-14%	5	6	13µM*	?
c1cnc2[nH]ccc2c1	i	.	.	.	i	.
Cc1nc2ccccc2n1CCc1nc2c3ccccc3nc(SCc3ccccc3F)n2n1	i	1%	-3	.	i	.
Cc1cccc(-c2noc(-c3cc(C(C)C)[nH]n3)n2)c1	.	-1%	-2	.	.	24%
Cc1ccc2c(C)nc(Nc3nc(CSc4nc5ccccc5s4)cc(=O)[nH]3)nc2c1	i	0%	1	-15	i	8%
CC(C)Cn1c(SCC(=O)NC(=O)NC2CCCC2)nc2ccccc21	i	?	0	10	?	18µM*
O=[N+]([O-])c1ccc(-[n+]2ccc3ccccc3c2)c([N+](=O)[O-])c1	4.6µM*	?	2	0	5.2µM*	5%
CCOCCCNC(=O)c1cc(=O)n(Cc2cccc(C)c2)c2ccccc12	?	0%	-1	-9	9.2µM*	4%
Cc1ccc(S(=O)(=O)N2CCN(c3nc(-c4ccncc4)nc4ccccc34)CC2)cc1	.	1%	.	8	.	1%
CCn1nc(C)c(NC(=O)c2cnn3c(C(F)F)cc(-c4ccccc4)nc23)c1C	?	3%	-4	3	i	?
O=C1CCC2(CCC(c3ccccc3)CC2)N1CCO (centres undefined)	.	.	-2	.	.	.
Cc1ccc(S(=O)(=O)C(C#N)c2nc3ccccc3nc2N2CCN(C)CC2)cc1 (centres undefined)	?	-15%	0	10	i	12%
Cc1cc(C)n(-c2nc(N(c3ccccc3)c3ccccc3)nc(-n3nc(C)cc3C)n2)n1	18µM*	?	-2	4	2.6µM*	.
O=C(CSc1nnc(-c2ccco2)n1Cc1ccccc1)c1ccccc1	i	0%	-3	1	i	.
NC(=Nc1cccc(F)c1)NC(=O)OCc1ccccc1	.	.	4	.	.	.
Cc1nn(-c2ccccc2)c(C)c1C(=O)OC(C)C(=O)NC1CCCCC1 (centres undefined)	i	-21%	2	-11	i	18µM*
CCn1c(SCC(N)=O)nnc1-c1ccc2[nH]c(C)c(C)c2c1	5.8µM*	11%	6	3	21µM*	6%
C=CCn1c(C)cc(C(=O)Cn2nc(C(=O)O)c3ccccc3c2=O)c1C	i	-1%	4	?	i	15µM*
CCCOC(=O)N[C@@H]1C(=O)N2C(C(=O)OCCC)=C(C)CS[C@H]12	16µM*!	0%	-6	24	?	-3%
O=C(NCC(c1ccco1)N1CCN(c2ccc(F)cc2)CC1)c1cccs1 (centres undefined)	i	2%	-1	-9	i	10%
CC/C(=N\Nc1ccc([N+](=O)[O-])cc1)c1ccccc1	i	?	1	0	i	21µM*
Clc1ccc(OCc2nnc(SCc3nc4ccccc4[nH]3)n2Cc2ccco2)cc1	?	?	-10	-8	5.8µM*	18µM*
Cc1onc(-c2ccc(Cl)cc2)c1-c1ccn(S(=O)(=O)c2cccc(Cl)c2)n1	.	.	-2	.	.	.
Cc1cc(=O)[nH]c(SCC(=O)C23CC4CC(CC(C4)C2)C3)c1C#N	?	?	16	9	6.5µM*	?
Cc1ccc(-n2ncc(C(=O)NCc3cccs3)c2C2CCN(C(=O)OC(C)(C)C)CC2)cc1C	i	-20%	-6	.	i	21µM*
